# Experimental data from PubChem BioAssay AID1347414 (National Center for Advancing Translational Sciences (NCATS), 2020).
# Where “and” joins values, the source holds several entries; their conditions need not be identical. Equal values may be shown once. Records with an inconclusive call do not appear. Calls of active or inactive are those of the source. The call rests on the fitted dose curve; in most records, active means well fitted inhibition curve with a large enough effect; inconclusive means small, poorly fitted or top-dose-only effect; inactive means no such curve, though single readings can be large or run the other way.
# Assay: qHTS to identify inhibitors of the type 1 interferon - major histocompatibility complex class I in skeletal muscle: Secondary screen by immunofluorescence; further: nearly all actives have a fitted effect of over 70% in size;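 on activity change, negative = inhibition: digitonin at 100 µM served as the cytotoxic control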
# Details: C25cl48 myoblasts, IFN-b induced HLA-ABC immunofluorescence, 24 h; series mostly up to 49.8 µM; activity change, negative = inhibition: at the top concentration
# From the text: Assay Submitter (PI): Travis B. Kinder Ph.D. & James Inglese Ph.D. Assay Development and Screening Technology Laboratory (ADST) National Center for Advancing Translational Sciences (NCATS), Rockville, MD National Institute of Health (NIH), Bethesda, Maryland Idiopathic inflammatory myopathies, collectively referred to as myositis, are a group of rare autoimmune diseases characterized by skeletal muscle inflammation, weakness, and usually accompanied by systemic pathologies of the skin, lungs, or vasculature. Current immunosuppressive therapies and glucocorticoids are often not curative and are accompanied by harsh side effects, especially in children with juvenile myositis. We initiated a drug repurposing and development program to identify more targeted, less toxic therapeutics to treat myositis. Although its cause is not known, muscle from a subset of patients have an abundance of the inflammatory type 1 interferon (IFN) and a down-stream product major histocompatibility complex class I (MHC class I), which are both thought to contribute to damage and weakness. We conducted quantitative high throughput screening (qHTS) on 6,576 compounds (4,679 unique) through a series of cell-based assays to identify those that inhibit the IFN-stimulated expression of MHC class I in muscle precursor cells (myoblasts). The compound identification and evaluation strategy utilized a primary screen with reporter-tagged MHC class I in genome-engineered myoblasts, ATP content counter screen for viability, HLA-ABC immunofluorescence secondary screen, and HLA-B RT-qPCR tertiary screen. To verify activity of compounds identified by qHTS in HLA-B HiBit reporter cells, compounds were assayed by high throughput HLA-ABC immunofluorescence. Briefly, 216 compounds identified from primary and counter screening as inhibitory with minimal cytotoxicity were dispensed into black/clear bottom […] using acoustic dispensing in an 11-point, 1:3 titration with a high final concentration of 50 uM. Normal immortalized human myoblasts C25cl48 were added to the plates with 4.0 ng/ml human IFN-beta for 24 hours, fixed, stained by immunofluorescence for HLA-ABC protein, nuclei, and cell body, and analyzed by laser scanning cytometry as described by Auld et al., 2006. References: Auld DS, Johnson RL, Zhang Y, Veith H, Jadhav A, Yasgar A, Simeonov A, Zheng W, Martinez ED, Westwick JK, Austin CP, Inglese J. 2006. Fluorescent protein-based cellular assays analyzed by laser-scanning microplate cytometry in 1536-well plate format. Methods Enzymol 414:566-89. doi:10.1016/S0076-6879(06)14029-X
# PROTOCOL TABLE (as described by Inglese et al., 2007) SEQUENCE No. (e.g., 1, 2, 3, etc.); […] (e.g., Cells, Incubation, Reagent, etc.); VALUE; DESCRIPTION 0; Compounds; 25 nl; Follow-up compounds dispensed at 25 nl/well with Labcyte Echo 655 acoustic dispenser in triplicate Aurora ChemLib 1536K black/clear bottom, low base, TC 1536-well plates (00019324). Also dispensed 25 nl/well DMSO control, ruxolitinib IFN-b inhibitor control titration, and digitonin cytotoxic control 1a; Cells; 5 uL; Multidrop Combi (Thermo Scientific) to seed 125 cells/well into eight plates in 5 ul/well of iHSKM growth medium (GM) without dexamethasone into columns 1+2. Add metal lids with gas-exchange holes 1b; Cells; 5 uL; Multidrop Combi (Thermo Scientific) to seed 125 cells/well into eight plates in 5 ul/well of iHSKM GM without dexamethasone + 4 ng/ml IFN-b into columns 3 - 48. […]
# On the % scale 0 is the no-effect control and ±100 the full control effect; potency means the concentration at half of the fitted maximal effect.
SMILES,Potency,"activity change, negative = inhibition"
CC(C)[C@]12O[C@H]1[C@@H]1O[C@@]13[C@@]1(C)CCC4=C(COC4=O)[C@@H]1C[C@@H]1O[C@@]13C2=O,162 nM (active),
COc1cccc2c1C(=O)c1c(O)c3c(c(O)c1C2=O)C[C@@](O)(C(=O)CO)CC3OC1CC(N2CCOC(OC)C2)C(O)C(C)O1 (stereo not given in full),57.6 nM (active),
CC1(C)CC[C@]2(NC(=O)C(C)(F)F)CC[C@]3(C)[C@H](C(=O)C=C4[C@@]5(C)C=C(C#N)C(=O)C(C)(C)[C@@H]5CC[C@]43C)[C@@H]2C1,3240 nM (active),
C/C(=C\c1csc(C)n1)[C@@H]1C[C@@H]2O[C@]2(C)CCC[C@H](C)[C@H](O)[C@@H](C)C(=O)C(C)(C)[C@@H](O)CC(=O)O1,,-1.42% (inactive)
CC(=O)OC[C@H]1O[C@@H]([S-])[C@H](OC(C)=O)[C@@H](OC(C)=O)[C@@H]1OC(C)=O.CC[PH+](CC)CC.[Au],576 nM (active),
O=c1[nH]c2ccc(Cl)cc2c(N[C@@H]2CN3CCC2CC3)c1-c1nc2ccccc2[nH]1,1620 nM (active),
C[C@@H]1O[C@@H](O[C@H]2C[C@@H](O)[C@]3(CO)[C@H]4[C@H](O)C[C@]5(C)[C@@H](C6=CC(=O)OC6)CC[C@]5(O)[C@@H]4CC[C@]3(O)C2)[C@H](O)[C@H](O)[C@H]1O,64.7 nM (active),
Cc1[nH]nc2ccc(-c3cncc(OC[C@@H](N)Cc4c[nH]c5ccccc45)c3)cc12,230 nM (active),
Cc1[nH]ncc1-c1cc2nc([C@@H]3CC4CCN3CC4)[nH]c(=O)c2s1,3640 nM (active),
O=[N+]([O-])/C=C/c1ccc2c(c1)OCO2,18200 nM (active),
CC1=C(O)C(=O)C=C2C1=CC=C1[C@@]2(C)CC[C@@]2(C)[C@@H]3C[C@](C)(C(=O)O)CC[C@]3(C)CC[C@]12C,1150 nM (active),
C/C1=C/C[C@@H](/C(C)=C/c2csc(C)n2)OC(=O)C[C@H](O)C(C)(C)C(=O)[C@H](C)[C@@H](O)[C@@H](C)CCC1,,-1.18% (inactive)
CC(C)(C)c1cc(C=C(C#N)C#N)cc(C(C)(C)C)c1O,,-20.4% (inactive)
COC(=O)[C@@]12OC[C@]34[C@H]([C@@H](O)[C@@H]1O)[C@@]1(C)CC(=O)C(O)=C(C)[C@@H]1C[C@H]3OC(=O)[C@H](OC(=O)/C=C(\C)C(C)C)[C@@H]24,36.4 nM (active),
Cc1sc2c(c1C)C(c1ccc(Cl)cc1)=N[C@@H](CC(N)=O)c1nnc(C)n1-2,162 nM (active),
CC[C@@]1(O)C(=O)OCc2c1cc1n(c2=O)Cc2cc3ccccc3nc2-1,1.62 µM (active) and 2.05 µM (active),
CC(C)[C@]12O[C@H]1[C@@H]1O[C@]13[C@]1(O[C@H]1C[C@H]1C4=C(CC[C@@]13C)C(=O)OC4)[C@@H]2O,91.4 nM (active),
C[C@@H]1O[C@@H](O[C@@H]2C=C3CC[C@@H]4[C@H](CC[C@]5(C)[C@@H](c6ccc(=O)oc6)CC[C@]45O)[C@@]3(C)CC2)[C@H](O)[C@H](O)[C@H]1O,36.4 nM (active),
O=C1/C(=C\c2ccccc2)C[C@@]2(O)[C@H]3Cc4ccc(O)c5c4[C@@]2(CCN3CC2CC2)[C@H]1O5,2290 nM (active),
COC(=O)[C@]12CCC(C)(C)C[C@H]1[C@H]1C(=O)C=C3[C@@]4(C)C=C(C#N)C(=O)C(C)(C)[C@@H]4CC[C@@]3(C)[C@]1(C)CC2,3640 nM (active),
